Test results: PubChem BioAssay (Tox21)
Results filed as inconclusive are left out. Where a call stands in place of a potency, no number is given. The source made the active and inactive calls. Calls come from the whole dose curve; as a rule, active = well fitted cell-killing curve with a large enough effect in the repeat runs; inconclusive = weak or mixed curves, or effect the other way; inactive = flat fitted curve, though single readings scatter.

assay: Human pregnane X receptor (PXR) small molecule agonists, qHTS cell viability counter screen (AID 1346977); details: PXR-Luc HepG2 viability, CellTiter-Fluor, 24 h; series mostly up to 92.4 µM; note: nearly all actives have a fitted effect of over 50% in size
From the text: U.S. Tox21 Program National Center for Advancing Translational Sciences [NCATS] NIH Chemical Genomics Center [NCGC] U.S. Environmental Protection Agency [EPA] National Institutes of Environmental Health Sciences [NIEHS] National Toxicology Program [NTP] U.S. Food and Drug Administration [FDA] Tox21 Assay Overview: The human pregnane X receptor (hPXR) regulates the expression of several drug metabolizing enzymes and induction of these proteins is a major mechanism for developing drug resistance in cancer. One such key enzyme catalyzing the drug metabolism is cytochrome P450 3A4 (CYP3A4). Changes in CYP3A4 expression affect drug metabolism, thereby reducing the therapeutic efficacy and altering toxicological response to a drug and which finally causes adverse drug interaction. To screen Tox21 libraries for compounds that activate hPXR-mediated CYP3A4 gene expression, PXR-Luc HepG2 cells were used. Also cytotoxicity of the compounds was tested in parallel by measuring the cell viability using CellTiter-Fluor assay system in the same wells.
Tox21 Assay Protocol Summary: PXR-Luc HepG2 cells were dispensed at 2,000 per well in 5uL of assay medium containing 5% charcoal-stripped FBS into white solid bottom 1536-well plates (Corning Life Sciences, Corning, NY) using a Multidrop Combi (Thermo Scientific, Waltham, MA) dispenser. The assay plates were incubated at 37 C and 5% CO2 for 5hr, and then 23nL of compounds dissolved in DMSO and positive control were transferred using a Pintool station (Wako, San Diego, CA). The assay plates were incubated at 37C and 5% CO2 for 24hr. For cytotoxicity read, after 23hr incubation at 37C, 1uL CellTiter-Fluor reagent (Promega Corporation, Madison, WI) was added to each well of the assay plates using Flying Reagent Dispenser (FRD, Aurora Discovery, San Diego, CA). After 1hr incubation at 37C and 5% CO2, the fluorescence signal was quantified using a ViewLux plate reader (PerkinElmer, Shelton, CT).

SMILES | Potency
CN(CC1(C)CCCO1)S(=O)(=O)c1ccc(Cl)c(S(N)(=O)=O)c1 (stereo not given) | inactive
FC(F)(F)C(Cl)(Cl)Cl | inactive
O=C1N(c2ccccc2)c2ccccc2C1(Cc1ccncc1)Cc1ccncc1 | inactive
Cc1cc(S(=O)(=O)O)c(N)cc1Cl | inactive
CS(=O)(=O)c1ccc([C@@H](O)[C@@H](CF)NC(=O)C(Cl)Cl)cc1 | inactive
OCC(CBr)(CBr)CBr | inactive
CCCCCCCCc1ccc(S(=O)(=O)O)cc1 | inactive
CCc1cc2cc(OC)c(OC)cc2c(Cc2ccccc2)n1 | inactive
Cc1c(C(=O)NCCO)[n+](=O)c2ccccc2n1[O-] | inactive
OC[C@H]1O[C@@H](O[C@H]2[C@H](O)[C@@H](O)[C@H](O)O[C@@H]2CO)[C@H](O)[C@@H](O)[C@H]1O | inactive
Cc1c(N)cccc1N | inactive
CCCCCCCOC(=O)CCC | inactive
COc1cc(Cl)ccc1Cl | inactive
CCCCCCC | inactive
CCCOc1ccc2c(c1)CC[C@@H]1[C@@H]2CC[C@]2(C)C(OC)CC[C@@H]12 (stereo not given in full) | inactive
CC(C)Nc1nc(N)nc(Cl)n1 | inactive
O=C1C=CC(=O)O1 | inactive
CCC1(C)NC(=O)NC1=O (stereo not given) | inactive
Cc1ccc([N+](=O)[O-])cc1Cl | inactive
ICCc1ccccc1 | inactive

SMILES | Potency
C=CC1CO1 (stereo not given) | inactive
CCC(=O)Nc1ccc(O)cc1 | inactive
Cn1cnc2c(F)c(Nc3ccc(Br)cc3Cl)c(C(=O)NOCCO)cc21 | inactive
CC(C)NCC(O)COc1ccc(CCOCC2CC2)cc1 (stereo not given) | inactive
CCCNC(C)C(=O)Nc1c(C)csc1C(=O)OC (stereo not given) | inactive
CCCCCCCCCC/C=C/C#N | inactive
Cc1ncc(CO)c(CN)c1O | inactive
CCCC(CCC)(C(=O)OCC)C(=O)OCC | inactive
COc1cc(C)ccc1C(C)C | inactive
CCOc1ccc(NS(=O)(=O)c2ccc(N)cc2)nn1 | inactive
COc1ccc2nc(NC(=O)Nc3ccccc3)sc2c1 | inactive
CCCCC(=O)O[C@]1(C(=O)CO)[C@H](C)C[C@H]2[C@@H]3CCC4=CC(=O)C=C[C@]4(C)[C@@]3(F)[C@@H](O)C[C@@]21C | inactive
NC(=O)Cc1cccc(C(=O)c2ccccc2)c1N | inactive
CC(C)C1=CC2=CC[C@@H]3[C@](C)(CCC[C@@]3(C)C(=O)O)[C@H]2CC1 | inactive
CC(C)C(=O)OC/C=C/c1ccccc1 | inactive
OCCN(CCO)CCN(CCO)CCO | inactive
CC(C)NC[C@@H](O)COc1cccc2ccccc12 | inactive
CC1=CC(=O)CC(C)(C)C1=O | inactive
CN1CCC[C@@H]1Cc1c[nH]c2ccc(CCS(=O)(=O)c3ccccc3)cc12 | inactive
COc1nc(C)nc(NC(=O)NS(=O)(=O)c2ccccc2OCCCl)n1 | inactive
